Source: PubChem
Fam108B inh = counter-screen for RBBP9 inhibitors: inhibitors of mouse Fam108B | recombinant Fam108B, FP-Rh probe fluorescence polarization | inhibition, % at 9.51 µM | hit rate 0.33% among 300,000 | AID 1947;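 active = inhibition above the screen mean inhibition plus 3 SD, computed separately per campaign, cut at about 18% in these data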;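 note: inhibitors lower polarization as less probe binds the enzyme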
LYPLA2 inh = blocks human lysophospholipase 2, a PME1 counter-screen | hit rate 0.38% among 320,000 | inhibition, % at 5.9 µM | O95372 | recombinant LYPLA2, FP-Rh probe fluorescence polarization;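 active = inhibition above the screen-wide mean plus 3 SD, limit set per campaign, cut at about 26% in these data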;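 note: 0% = LYPLA2 with DMSO and 100% = wells lacking LYPLA2 enzyme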
Target sequence (O95372 whole entry, looked up): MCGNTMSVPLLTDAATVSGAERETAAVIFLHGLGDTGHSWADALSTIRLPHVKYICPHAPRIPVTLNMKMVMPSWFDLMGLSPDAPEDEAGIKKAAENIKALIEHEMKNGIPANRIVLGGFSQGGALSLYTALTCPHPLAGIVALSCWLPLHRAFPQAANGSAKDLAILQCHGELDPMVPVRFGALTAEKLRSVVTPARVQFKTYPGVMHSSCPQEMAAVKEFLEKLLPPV
PME-1 primary = blocks human protein phosphatase methylesterase 1 | hit rate 0.53% among 320,000 | Q9Y570 | inhibition, % at 5.9 µM | recombinant PME-1, FP-Rh probe fluorescence polarization;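 active = inhibition above the campaign mean of all compounds plus 3 SD, cut at about 26% in these data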;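 note: competitive labeling of PME-1 active site by serine hydrolase directed probe; 0% = PME-1 with DMSO and 100% = wells lacking PME-1 enzyme; inhibitors block probe labeling so polarization falls and inhibition rises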
LYPLA1 counter = LYPLA1 (human) inhibition in PME1 counter-screen; O75608; recombinant LYPLA1, FP-Rh probe fluorescence polarization; inhibition, % at 5.9 µM; hit rate 0.16% among 320,000; AID 2174;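 active = inhibition above the mean of all tested compounds plus 3 SD, set per campaign, cut at about 14% in these data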;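 note: inhibitors block serine hydrolase probe labeling of LYPLA1 so polarization falls; 0% = enzyme with DMSO and 100% = wells lacking LYPLA1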
GSTO1 inh = GSTO1 inhibition, counter-screen for RBBP9 inhibitors. P78417. recombinant GSTO1, activity-based probe fluorescence polarization. inhibition, % at 5.96 µM. hit rate 1.1% among 300,000. AID 1974;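 active = inhibition above the campaign mean inhibition plus 3 SD, cut at about 35% in these data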;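 note: 0% = GSTO1-1 with DMSO and 100% = wells lacking GSTO1-1 enzyme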
Target sequence (P78417 whole entry, looked up): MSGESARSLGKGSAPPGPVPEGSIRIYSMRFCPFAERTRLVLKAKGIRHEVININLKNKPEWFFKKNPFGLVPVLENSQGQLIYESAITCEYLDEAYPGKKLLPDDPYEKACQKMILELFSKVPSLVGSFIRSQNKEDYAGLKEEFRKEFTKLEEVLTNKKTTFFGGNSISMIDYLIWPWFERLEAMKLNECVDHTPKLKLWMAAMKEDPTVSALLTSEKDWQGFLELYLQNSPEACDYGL
PAD4 inh = inhibitors of human PAD4. inhibition, % at 6.36 µM. Q9UM07. hit rate 0.41% among 330,000. recombinant PAD4, RCA probe fluorescence polarization;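 active = percent inhibition above a cutoff equal to the mean of all tested compounds plus 3 SD, cut at about 15% in these data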;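 note: 0% = PAD4 with RCA probe and DMSO and 100% = probe without PAD4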
LYPLA2 conf = counter-screen for PME1 inhibitors: confirmation of human LYPLA2 inhibitors; shares compounds with LYPLA2 inh; inhibition, % at 5.9 µM; AID 2232; recombinant LYPLA2, FP-Rh probe fluorescence polarization; hit rate 72% among 1,100;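 active = mean inhibition across replicates above the hit cutoff set in the primary screen, cut at about 26% in these data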;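 note: blocked labeling of the enzyme by serine hydrolase FP-Rh probe lowers polarization; 0% = enzyme with DMSO and 100% = wells lacking LYPLA2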
LYPLA2 gel ABPP = inhibitors of human LYPLA2; shares compounds with LYPLA2 inh; rhLYPLA2 in mouse brain proteome, gel ABPP FP-Rh; inhibition, % at 20 µM; hit rate 30% among 150;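 active = inhibition of LYPLA2 enzyme probe labeling above about 50%, limit read from the data; inactive = inhibition below that limit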;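 note: loss of FP-Rh probe labeling of the LYPLA2 gel band measured as band density; 0% = DMSO only control band and 100% = blank gel background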
* hit, by the source's call. The list is not random: actives were taken first. Their share in the collection is about 1.8%.

For CCN(Cc1ccccc1)C(=O)CSc1ncn[nH]1 the results were Fam108B inh -2, LYPLA2 inh 3, PME-1 primary -4, LYPLA1 counter 2, GSTO1 inh -3 and PAD4 inh 2.
For CCOc1cc(-c2c(C#N)c(N)nc3c2CCc2ccccc2-3)ccc1O the results were Fam108B inh -3, LYPLA2 inh 5, PME-1 primary -4, LYPLA1 counter -5, GSTO1 inh -24 and PAD4 inh -4.
Fc1ccc(C(CCNCc2ccccn2)c2ccc(Cl)cc2)cc1 (stereo unspecified) was read as Fam108B inh 2, LYPLA2 inh -1, PME-1 primary -7, LYPLA1 counter -2, GSTO1 inh -3 and PAD4 inh 3.
O=S(=O)(O)c1cc(O)ccc1O was read as Fam108B inh 5, LYPLA2 inh 6, PME-1 primary 0, LYPLA1 counter 0, GSTO1 inh 2 and PAD4 inh -2.
For COC(=O)Cc1ccc(NC(=O)c2ccc3c(c2)C(=O)N(Cc2cccnc2)C3=O)cc1 the results were Fam108B inh 2, LYPLA2 inh 28*, PME-1 primary 3, LYPLA1 counter 4, GSTO1 inh 3, PAD4 inh -2 and LYPLA2 conf 26*.
`COc1cccc(NC(=O)COC(=O)c2c(C)nn(-c3ccccc3)c2C)c1` gave LYPLA2 inh 49*, PME-1 primary -11, LYPLA1 counter -5, PAD4 inh 0 and LYPLA2 conf 42*.
For O=C1CC(Cc2ccccc2)C(=O)N1c1ncccn1 (stereo unspecified) the results were Fam108B inh -2, LYPLA2 inh 5, PME-1 primary -1, LYPLA1 counter 1, GSTO1 inh 6 and PAD4 inh -6.
For COCCNC(=O)C(c1ccc(C)cc1)N(C(=O)CCC(=O)Nc1ccccn1)c1ccccc1C (stereo unspecified) the results were Fam108B inh -1, LYPLA2 inh -6, PME-1 primary 1, LYPLA1 counter -4, GSTO1 inh -5 and PAD4 inh -3.
`CCOc1cc(/C=C2/SC(=S)N(Cc3ccccc3)C2=O)ccc1O` gave Fam108B inh -40, LYPLA2 inh -47, PME-1 primary -178, LYPLA1 counter -26, GSTO1 inh -116 and PAD4 inh -70.
For CCOC(=O)N1CCC(NC(=O)c2cc3cc4cc(OC)ccc4nc3o2)CC1 the results were Fam108B inh 2, LYPLA2 inh 35*, PME-1 primary -6, LYPLA1 counter 9, GSTO1 inh -1, PAD4 inh 1 and LYPLA2 conf 31*.
O=C(O)c1ccc(/C=N/NC(=O)c2ccc(CN3c4cccc5cccc(c45)S3(=O)=O)cc2)cc1 was read as Fam108B inh -23, LYPLA2 inh -12, PME-1 primary -38, LYPLA1 counter -25, GSTO1 inh -41 and PAD4 inh -10.
`Cc1cccc(Oc2cc(NC(=O)Cn3cnc([N+](=O)[O-])n3)cc([N+](=O)[O-])c2)c1` gave Fam108B inh -4, LYPLA2 inh 42*, PME-1 primary 5, LYPLA1 counter -14, GSTO1 inh -16, PAD4 inh 0 and LYPLA2 conf 24.
For Cc1ccc(C(=O)N2CCN(C)CC2)cc1S(=O)(=O)N1CCCCCC1 the results were Fam108B inh -2, LYPLA2 inh 27*, PME-1 primary 18, LYPLA1 counter 1, GSTO1 inh -2, PAD4 inh 0 and LYPLA2 conf -4.
For N#CCC(=O)Nc1ccc(C(=O)OCc2ccccc2Oc2ccccc2)cc1 the results were Fam108B inh 3, LYPLA2 inh 26*, PME-1 primary 38*, LYPLA1 counter 7, GSTO1 inh -38, PAD4 inh -3 and LYPLA2 conf -83.
Screening O=C(C1CCC(CNS(=O)(=O)c2cccc3nsnc23)CC1)N1CC=C(c2ccccc2)CC1 (stereo unspecified) returned Fam108B inh 1, LYPLA2 inh 42*, PME-1 primary 0, LYPLA1 counter 1, GSTO1 inh -3, PAD4 inh -4 and LYPLA2 conf 41*.
Screening COc1ccc(C(=O)ON=C2CCCc3nonc32)cc1 returned LYPLA2 gel ABPP 6.
